# Several values for one entry are separate records, joined by “and”; a condition that tells them apart may be missing. Equal values may be shown once. Records with an inconclusive call do not appear. A call without a number means that no potency is given here. Some compounds were tested as several samples or in several runs, with calls that do not always agree. Activity calls are given as the source filed them. Unless noted, calls come from the whole dose curve.
# Legend:
# [1] = qHTS assay to identify small molecule agonists of the sonic hedgehog signaling (Shh) pathway (AID 1259368);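 note: NIH/3T3-derived 3T3Gli1-Luc cells carrying a stable Gli1-driven firefly luciferase reporter; series mostly up to about 92 µM; nearly all actives have a fitted effect of over 15% in size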
# Outline: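 Stable NIH/3T3 Gli1-Luc reporter clone; 24 hr cpd exposure after a 4 hr settling period; luminescence endpoint.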
# [2] = qHTS assay to identify small molecule antagonists of the sonic hedgehog signaling (Shh) pathway (AID 1259369); note: nearly all actives have a fitted effect of over 45% in size; note: potency is the fitted concentration of half-maximal effect
# Outline: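 Gli1 transcriptional reporter (firefly Luc) in NIH/3T3 background, conditioned-medium activated. 24hr exposure, luminescence endpoint.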
# [3] = biological target: Estrogen receptor beta (Homo sapiens) (UniProt Q92731); test: qHTS assay to identify small molecule agonists of the estrogen receptor beta (ER-beta) signaling pathway (AID 1259377; active = well fitted activation curve with a large enough effect in the signal ratio in the repeat runs, not every such curve was filed as active; the % refers to the signal ratio)
# Sequence of Estrogen receptor beta (Homo sapiens) (Q92731 whole entry, looked up): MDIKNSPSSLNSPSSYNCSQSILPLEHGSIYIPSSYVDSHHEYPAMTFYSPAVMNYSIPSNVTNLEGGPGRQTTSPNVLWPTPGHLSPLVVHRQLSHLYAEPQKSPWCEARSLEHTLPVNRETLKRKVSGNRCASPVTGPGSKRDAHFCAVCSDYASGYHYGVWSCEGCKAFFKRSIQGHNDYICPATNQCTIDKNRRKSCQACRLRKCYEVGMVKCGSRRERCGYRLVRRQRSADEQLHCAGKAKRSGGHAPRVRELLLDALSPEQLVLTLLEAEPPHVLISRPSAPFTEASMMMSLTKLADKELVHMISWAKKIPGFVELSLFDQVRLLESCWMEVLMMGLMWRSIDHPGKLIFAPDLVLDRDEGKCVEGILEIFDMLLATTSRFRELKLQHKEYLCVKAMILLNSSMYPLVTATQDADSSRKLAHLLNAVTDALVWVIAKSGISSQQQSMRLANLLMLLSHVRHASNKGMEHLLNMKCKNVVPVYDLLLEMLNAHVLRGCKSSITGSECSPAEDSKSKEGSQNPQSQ
# Outline: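 ER-beta-UAS-bla HEK293T (GripTite) cells carrying a UAS-driven beta-lactamase reporter, in medium with 2% charcoal-stripped FBS, were exposed to compounds for 16 hr at 37C; LiveBLAzer B/G FRET substrate was then added and fluorescence read after 2 hours at room temperature.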
# [4] = biological target: Estrogen receptor beta (Homo sapiens) (UniProt Q92731); test: qHTS assay to identify small molecule antagonists of the estrogen receptor beta (ER-beta) signaling pathway (AID 1259378; active = well fitted inhibition curve with a large enough effect in the signal ratio in the repeat runs, not every such curve was filed as active; the % refers to the signal ratio; note: potency is the fitted concentration of half-maximal effect)
# Outline: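 Antagonist mode: compounds added to beta-lactamase reporter HEK293T ER-beta-UAS cells stimulated with E2 (1nM final), 16 hr at 37C. LiveBLAzer B/G FRET substrate, 2 hours room temperature, fluorescence read-out.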
# [5] = qHTS assay to identify small molecule agonists of the androgen receptor (AR) signaling pathway in the presence of an antagonist - cell viability counter screen (AID 1259379; active = well fitted curve in the direction sought with a large enough effect in the repeat runs; an effect the other way counts as inactive or inconclusive; note: nearly all actives have a fitted effect of over 25% in size; note: potency is the fitted concentration of half-maximal effect)
# Outline: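 Counter screen for cell viability run in parallel with the AR agonist-mode luciferase assay. MDA-kb2 cells were co-treated with nilutamide (3.0uM final) and compounds, then incubated 16 hr at 37C, and CellTiter-Fluor fluorescence was measured.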
# [6] = qHTS assay to identify small molecule agonists of the estrogen receptor beta (ER-beta) signaling pathway - cell viability counter screen (AID 1259380; active = well fitted curve in the direction sought with a large enough effect in the repeat runs; an effect the other way counts as inactive or inconclusive; note: nearly all actives have a fitted effect of over 30% in size; note: potency is the fitted concentration of half-maximal effect)
# Outline: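 In this qHTS counter screen, HEK293T cells carrying an ER-beta/UAS beta-lactamase reporter, grown in 2% charcoal-stripped FBS, received compound for 16 hr; ATP-based CellTiter-Glo luminescence was then read after 30 min at room temperature.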
# [7] = biological target: Androgen receptor (Homo sapiens) (UniProt P10275); test: qHTS assay to identify small molecule agonists of the androgen receptor (AR) signaling pathway in the presence of an antagonist (AID 1259381); note: nearly all actives have a fitted effect of over 15% in size
# Sequence of Androgen receptor (Homo sapiens) (P10275 whole entry, looked up): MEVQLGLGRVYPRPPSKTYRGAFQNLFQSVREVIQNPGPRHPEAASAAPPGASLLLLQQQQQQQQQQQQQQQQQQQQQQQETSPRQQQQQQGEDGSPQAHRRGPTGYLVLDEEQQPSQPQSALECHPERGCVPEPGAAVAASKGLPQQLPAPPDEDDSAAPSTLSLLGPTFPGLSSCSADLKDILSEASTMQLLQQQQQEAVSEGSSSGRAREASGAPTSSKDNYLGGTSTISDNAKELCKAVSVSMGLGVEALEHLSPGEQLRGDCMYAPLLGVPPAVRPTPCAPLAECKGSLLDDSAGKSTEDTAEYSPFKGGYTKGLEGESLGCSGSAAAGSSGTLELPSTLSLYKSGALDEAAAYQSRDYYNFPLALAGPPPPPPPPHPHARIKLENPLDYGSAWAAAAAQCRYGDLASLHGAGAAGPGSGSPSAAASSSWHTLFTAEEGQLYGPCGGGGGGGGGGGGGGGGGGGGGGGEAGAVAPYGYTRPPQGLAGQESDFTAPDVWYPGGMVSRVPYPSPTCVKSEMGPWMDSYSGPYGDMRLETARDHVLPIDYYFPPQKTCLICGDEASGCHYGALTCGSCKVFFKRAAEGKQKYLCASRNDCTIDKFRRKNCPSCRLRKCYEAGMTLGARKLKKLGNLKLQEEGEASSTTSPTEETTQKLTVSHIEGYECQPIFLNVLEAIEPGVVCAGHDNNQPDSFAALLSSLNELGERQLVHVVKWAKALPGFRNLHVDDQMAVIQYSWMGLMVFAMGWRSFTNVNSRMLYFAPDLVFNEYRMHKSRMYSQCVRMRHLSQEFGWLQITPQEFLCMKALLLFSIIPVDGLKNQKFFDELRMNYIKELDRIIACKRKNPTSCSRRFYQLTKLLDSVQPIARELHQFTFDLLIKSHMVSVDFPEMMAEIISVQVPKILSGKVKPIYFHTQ
# Outline: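 AR antagonist background: nilutamide 3.0uM final. Cell line: MDA-kb2, MMTV-driven luciferase, responsive to both AR and GR. Exposure 16hr, 37C, no CO2; ONE-Glo luminescence.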
# [8] = qHTS assay to identify small molecule antagonists of the estrogen receptor beta (ER-beta) signaling pathway - cell viability counter screen (AID 1259382; active = well fitted curve in the direction sought with a large enough effect in the repeat runs; an effect the other way counts as inactive or inconclusive; note: nearly all actives have a fitted effect of over 55% in size; note: potency is the fitted concentration of half-maximal effect)
# Outline: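 HEK293T ER-beta-UAS-bla, 2% charcoal-stripped FBS; compounds + 1nM E2 16 hr 37C; CellTiter-Glo luminescence, 30 min RT.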
# [9] = qHTS assay to identify small molecule agonists or antagonists of the thyroid stimulating hormone receptor (TSHR) signaling pathway - wild type cell line counter screen (AID 1259384)
# Outline: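 Counter screen in untransfected Hek293: compounds (15-point titration, triplicate) plus phosphodiesterase inhibitor Ro20-1724 added after 18 h plating; 30 min RT. Intracellular cAMP via competitive d2/cryptate immunoassay, 1 h incubation.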
# [10] = biological target: Thyrotropin receptor (Homo sapiens) (UniProt P16473); test: qHTS assay to identify small molecule antagonists of the thyroid stimulating hormone receptor (TSHR) signaling pathway (AID 1259385); note: nearly all actives have a fitted effect of over 20% in size
# Sequence of Thyrotropin receptor (Homo sapiens) (P16473 whole entry, looked up): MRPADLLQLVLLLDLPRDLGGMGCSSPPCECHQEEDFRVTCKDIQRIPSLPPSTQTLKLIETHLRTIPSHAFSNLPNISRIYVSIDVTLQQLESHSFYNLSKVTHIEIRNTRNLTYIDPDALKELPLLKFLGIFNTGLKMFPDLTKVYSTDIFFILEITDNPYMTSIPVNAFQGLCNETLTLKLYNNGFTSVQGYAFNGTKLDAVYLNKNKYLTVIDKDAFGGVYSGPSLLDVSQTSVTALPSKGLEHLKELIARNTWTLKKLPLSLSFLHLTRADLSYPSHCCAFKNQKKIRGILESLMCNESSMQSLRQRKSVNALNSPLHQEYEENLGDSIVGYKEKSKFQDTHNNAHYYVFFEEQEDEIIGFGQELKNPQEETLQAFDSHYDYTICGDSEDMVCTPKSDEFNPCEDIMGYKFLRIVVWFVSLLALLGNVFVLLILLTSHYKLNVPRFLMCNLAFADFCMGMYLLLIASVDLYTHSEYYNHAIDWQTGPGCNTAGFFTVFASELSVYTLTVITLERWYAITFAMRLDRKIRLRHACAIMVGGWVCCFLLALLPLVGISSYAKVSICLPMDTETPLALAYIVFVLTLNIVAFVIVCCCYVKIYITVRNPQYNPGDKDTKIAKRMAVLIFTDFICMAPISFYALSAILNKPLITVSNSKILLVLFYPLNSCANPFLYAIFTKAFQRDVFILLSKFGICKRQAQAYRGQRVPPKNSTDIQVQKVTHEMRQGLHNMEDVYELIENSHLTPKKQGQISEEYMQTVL
# Outline: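 Antagonist mode: compound-treated TSHR-expressing HEK293 cells were stimulated with 1.5 ng/mL TSH (final) in presence of Ro20-1724 for 30 min at RT. HTRF cAMP detection after 1 h; each compound tested at 15 concentrations, triplicate.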
# [11] = qHTS assay to identify small molecule agonists of the estrogen receptor alpha (ER-alpha) signaling pathway in the presence of an antagonist - cell viability counter screen (AID 1259386; active = well fitted curve in the direction sought with a large enough effect in the repeat runs; an effect the other way counts as inactive or inconclusive;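 note: cells exposed to compounds for 22 h at 37 °C before the viability read; nearly all actives have a fitted effect of over 30% in size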; note: potency is the fitted concentration of half-maximal effect)
# Outline: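 Steps: 5-day stripped-FBS culture; seed and incubate 24hr; add ICI-182,780 (10.0nM final); pin 15-point compound titration; incubate 22hr at 37C; add CellTiter-Fluor at 21hr; read fluorescence.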
# [12] = qHTS assay to identify small molecule agonists of the progesterone receptor (PR) signaling pathway - cell viability counter screen (AID 1346799); note: nearly all actives have a fitted effect of over 45% in size; note: potency is the fitted concentration of half-maximal effect
# Outline: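 PR-UAS-bla HEK293T cells, 3,000 per well in medium with 2% charcoal-stripped FBS, were preincubated 6 hr at 37C, then exposed to compounds for 16 hr; viability was read as CellTiter-Glo luminescence after 30 min at room temperature.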
# [13] = qHTS assay to identify small molecule antagonists of the TGF-beta/Smad signaling pathway - cell viability counter screen (AID 1346824; active = well fitted curve in the direction sought with a large enough effect in the repeat runs; an effect the other way counts as inactive or inconclusive; note: nearly all actives have a fitted effect of over 50% in size)
# Outline: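 Cytotoxicity counter-screen run in the same wells as the beta-lactamase Smad reporter read: CellTiter-Glo luminescence after 30 min at room temperature. HEK 293T SBE-bla cells had 5 hr compound exposure at 37 C with TGF-beta1 (0.25 ng/mL stock).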
# [14] = biological target: Thyrotropin-releasing hormone receptor (Homo sapiens) (UniProt P34981); test: qHTS assay to identify small molecule antagonists of the thyrotropin-releasing hormone receptor (TRHR) signaling pathway (AID 1346877; active = well fitted inhibition curve with a large enough effect in the repeat runs, not every such curve was filed as active; note: series mostly up to about 51 µM)
# Sequence of Thyrotropin-releasing hormone receptor (Homo sapiens) (P34981 whole entry, looked up): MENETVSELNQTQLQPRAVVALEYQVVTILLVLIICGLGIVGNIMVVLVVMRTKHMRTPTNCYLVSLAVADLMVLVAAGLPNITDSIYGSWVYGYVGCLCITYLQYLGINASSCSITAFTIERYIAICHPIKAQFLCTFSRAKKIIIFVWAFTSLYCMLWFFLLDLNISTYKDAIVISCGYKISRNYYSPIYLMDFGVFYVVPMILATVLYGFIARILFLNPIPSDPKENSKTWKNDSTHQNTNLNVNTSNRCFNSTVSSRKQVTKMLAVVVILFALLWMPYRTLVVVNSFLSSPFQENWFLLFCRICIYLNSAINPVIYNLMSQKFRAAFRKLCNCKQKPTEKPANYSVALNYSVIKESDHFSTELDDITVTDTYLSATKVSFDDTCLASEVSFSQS
# Outline: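 Human TRHR in HEK293 cells; inhibition of the intracellular calcium rise triggered by 1 nM TRH was followed by fluorescence over 3 min. Compounds were run at 15 concentrations, three replicates each.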
# [15] = biological target: Estrogen receptor (Homo sapiens) (UniProt P03372); test: qHTS assay to identify small molecule agonists of the estrogen receptor alpha (ER-alpha) signaling pathway in the presence of an antagonist (AID 1259383); note: top concentration of the series differs between compounds; nearly all actives have a fitted effect of over 15% in size
# Sequence of Estrogen receptor (Homo sapiens) (P03372 whole entry, looked up): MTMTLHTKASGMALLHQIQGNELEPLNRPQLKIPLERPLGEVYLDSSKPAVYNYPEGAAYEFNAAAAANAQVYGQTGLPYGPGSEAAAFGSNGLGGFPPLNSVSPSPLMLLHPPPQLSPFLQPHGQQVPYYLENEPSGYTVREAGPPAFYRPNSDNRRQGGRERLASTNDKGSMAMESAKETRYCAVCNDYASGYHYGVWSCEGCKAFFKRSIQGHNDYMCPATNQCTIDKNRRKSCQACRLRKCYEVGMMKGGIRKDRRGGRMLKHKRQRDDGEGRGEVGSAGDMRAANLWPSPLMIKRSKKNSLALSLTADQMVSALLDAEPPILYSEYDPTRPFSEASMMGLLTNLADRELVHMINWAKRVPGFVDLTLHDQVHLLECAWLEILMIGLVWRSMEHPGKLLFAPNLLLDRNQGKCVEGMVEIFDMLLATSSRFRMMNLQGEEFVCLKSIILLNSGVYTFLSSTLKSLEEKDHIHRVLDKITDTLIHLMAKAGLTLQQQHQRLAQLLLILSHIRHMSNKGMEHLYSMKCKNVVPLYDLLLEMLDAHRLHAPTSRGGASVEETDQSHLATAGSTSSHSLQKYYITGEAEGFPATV
# Outline: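 ER-alpha agonism measured under antagonist challenge: 10.0nM ICI-182,780 (final) plus compound, 15 concentrations, 22hr, VM7Luc4E2 ERE-luciferase cells. Read by luminescence.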
# [16] = biological target: Progesterone receptor (Homo sapiens) (UniProt P06401); test: qHTS assay to identify small molecule agonists of the progesterone receptor (PR) signaling pathway (AID 1346784); note: nearly all actives have a fitted effect of over 30% in size
# Sequence of Progesterone receptor (Homo sapiens) (P06401 whole entry, looked up): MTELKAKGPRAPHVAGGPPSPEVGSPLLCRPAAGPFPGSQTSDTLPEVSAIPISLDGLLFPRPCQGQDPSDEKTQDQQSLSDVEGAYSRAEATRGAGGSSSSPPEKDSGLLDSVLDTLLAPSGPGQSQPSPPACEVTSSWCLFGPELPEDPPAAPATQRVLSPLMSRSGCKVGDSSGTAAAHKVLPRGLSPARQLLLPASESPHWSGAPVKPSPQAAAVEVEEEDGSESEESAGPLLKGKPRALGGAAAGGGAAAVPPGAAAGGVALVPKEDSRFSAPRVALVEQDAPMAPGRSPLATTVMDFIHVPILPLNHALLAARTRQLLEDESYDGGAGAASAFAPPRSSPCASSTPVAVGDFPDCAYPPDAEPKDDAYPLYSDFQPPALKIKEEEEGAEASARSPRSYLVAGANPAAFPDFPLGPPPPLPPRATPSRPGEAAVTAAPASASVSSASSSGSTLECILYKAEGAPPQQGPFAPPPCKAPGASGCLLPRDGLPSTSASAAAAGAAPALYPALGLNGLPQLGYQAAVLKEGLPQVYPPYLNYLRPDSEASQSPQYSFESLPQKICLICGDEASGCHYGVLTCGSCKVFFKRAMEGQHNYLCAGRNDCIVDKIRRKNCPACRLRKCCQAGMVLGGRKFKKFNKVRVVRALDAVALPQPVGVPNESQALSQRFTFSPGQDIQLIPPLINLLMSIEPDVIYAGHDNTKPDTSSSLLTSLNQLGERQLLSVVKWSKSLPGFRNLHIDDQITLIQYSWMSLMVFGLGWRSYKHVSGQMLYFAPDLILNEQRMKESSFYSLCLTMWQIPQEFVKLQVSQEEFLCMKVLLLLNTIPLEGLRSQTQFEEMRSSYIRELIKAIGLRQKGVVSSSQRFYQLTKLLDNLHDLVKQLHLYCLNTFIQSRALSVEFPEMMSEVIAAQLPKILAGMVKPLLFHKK
# Outline: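 PR-UAS-bla HEK 293T cells carrying a UAS-driven beta-lactamase reporter were seeded in medium with 2% charcoal-stripped FBS, preincubated 6 hr at 37C, then exposed to compounds in DMSO for 16 hr; agonism was read by LiveBLAzer B/G FRET fluorescence.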
# [17] = qHTS assay to identify small molecule antagonists of the progesterone receptor (PR) signaling pathway - cell viability counter screen (AID 1346798; active = well fitted curve in the direction sought with a large enough effect in the repeat runs; an effect the other way counts as inactive or inconclusive; note: series mostly up to about 92 µM; nearly all actives have a fitted effect of over 50% in size)
# Outline: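 PR-UAS-bla HEK293T cells in medium with 2% charcoal-stripped FBS were treated with compounds plus R5020 for 16 hr at 37C. Cell viability was then read by CellTiter-Glo luminescence after 30 min at room temperature in the same wells.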
# [18] = qHTS assay to identify small molecule agonists of the TGF-beta/Smad signaling pathway (AID 1346859; active = well fitted activation curve with a large enough effect in the signal ratio in the repeat runs, not every such curve was filed as active; the % refers to the signal ratio; note: series mostly up to about 77 µM)
# Outline: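 HEK 293T cells stably carrying a beta-lactamase reporter driven by the Smad binding element were seeded overnight, exposed to DMSO-dissolved compounds for 5 hr at 37 C, 5% CO2, then loaded with FRET substrate for 2 hr at room temperature.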
# [19] = biological target: Progesterone receptor (Homo sapiens) (UniProt P06401); test: qHTS assay to identify small molecule antagonists of the progesterone receptor (PR) signaling pathway (AID 1346795; active = well fitted inhibition curve with a large enough effect in the signal ratio in the repeat runs, not every such curve was filed as active; the % refers to the signal ratio)
# Outline: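 PR-UAS-bla HEK293T cells carrying a UAS-driven beta-lactamase reporter were plated in medium with 2% charcoal-stripped FBS and rested 6 hr at 37C. Compounds were added with 1 nM R5020 (final) for 16 hr, then FRET substrate loaded 2 hr at room temperature.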
# [20] = qHTS assay to identify small molecule agonists of the TGF-beta/Smad signaling pathway - cell viability counter screen (AID 1346829; active = well fitted curve in the direction sought with a large enough effect in the repeat runs; an effect the other way counts as inactive or inconclusive; note: top concentration of the series differs between compounds; nearly all actives have a fitted effect of over 45% in size)
# Outline: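 Here the cytotoxicity of library compounds is measured in SBE-bla HEK 293T cells treated for 5 hr, using CellTiter-Glo added to wells already read for the beta-lactamase reporter.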
SMILES,outcome [1],Potency [2],outcome [3],Potency [4],Potency [5],Potency [6],Potency [7],Potency [8],outcome [9],outcome [10],Potency [11],Potency [12],outcome [13],outcome [14],Potency [15],Potency [16],Potency [17],outcome [18],outcome [19],Potency [20]
c1ccc2[nH]ccc2c1,inactive,6.01 µM (active) and inactive,inactive,inactive,7.57 µM (active) and inactive,26.9 µM (active) and inactive,inactive,26.9 µM (active) and inactive,inactive,inactive,60.1 µM (active) and inactive,26.9 µM (active) and inactive,inactive,inactive,–,–,–,–,–,–
NNC(=O)c1ccncc1,inactive,inactive,inactive,inactive,inactive,inactive,–,inactive,inactive,inactive,inactive,inactive,inactive,–,inactive,inactive,inactive,inactive,–,–
Cc1ccc(O)cc1,inactive,inactive,inactive,inactive,inactive,inactive,inactive,inactive,inactive,inactive,inactive,inactive,inactive,inactive,–,inactive,–,–,inactive,–
O=C(O)/C=C\C(=O)O,inactive,inactive,inactive,inactive,inactive,inactive,–,inactive,inactive,inactive,inactive,inactive,inactive,inactive,–,inactive,–,–,inactive,inactive
C[C@]12C=CC(=O)C=C1CC[C@@H]1[C@@H]2[C@@H](O)C[C@@]2(C)[C@H]1CC[C@]2(O)C(=O)CO,inactive,inactive,inactive,inactive,inactive,inactive,–,inactive,–,–,inactive,inactive,inactive,–,inactive,–,–,–,–,inactive
O=C(O)CCCCCCCC(=O)O,inactive,inactive,inactive,inactive,inactive,inactive,–,inactive,inactive,inactive,inactive,inactive,inactive,inactive,–,inactive,–,–,inactive,–
CCCCC1C(=O)N(c2ccccc2)N(c2ccccc2)C1=O,inactive,inactive,inactive,inactive,inactive,inactive,–,inactive,inactive,inactive,inactive,inactive,inactive,inactive,inactive,inactive,–,inactive,–,inactive
Cc1ccccc1C(OCCN(C)C)c1ccccc1 (stereo unspecified),inactive,27.3 µM (active),inactive,inactive,inactive,61.1 µM (active),–,inactive,inactive,inactive,inactive,inactive,inactive,inactive,inactive,inactive,–,inactive,inactive,–
CC(C)(Oc1ccc(C2CC2(Cl)Cl)cc1)C(=O)O (stereo unspecified),inactive,inactive,inactive,inactive,inactive,inactive,inactive,inactive,inactive,inactive,inactive,inactive,inactive,–,inactive,inactive,–,–,–,–
CC(C)[C@@H]1CC[C@@H](C)C[C@H]1O,inactive,inactive and 31.6 µM (active),inactive,inactive,inactive,inactive,inactive,inactive,inactive,inactive,inactive,inactive,inactive,inactive,–,inactive,–,inactive,–,inactive
Cn1cc[nH]c1=S,inactive,inactive,inactive,43.2 µM (active) and inactive,inactive,inactive,–,inactive,inactive,inactive,inactive,43.2 µM (active) and inactive,inactive,–,inactive,inactive,–,inactive,–,–
COc1ccc2[nH]cc(CCNC(C)=O)c2c1,inactive,inactive,inactive,inactive,inactive,inactive,–,inactive,inactive,inactive,inactive,inactive,inactive,inactive,inactive,inactive,–,–,–,inactive
CCCN(CCC)S(=O)(=O)c1ccc(C(=O)O)cc1,inactive,inactive,inactive,inactive,inactive,inactive,inactive,inactive,inactive,inactive,inactive,inactive,inactive,inactive,–,inactive,–,inactive,–,–
Nc1ccc(C(=O)O)cc1,inactive,inactive,inactive,inactive,inactive,inactive,–,inactive,inactive,inactive,inactive,inactive,inactive,–,inactive,inactive,–,inactive,–,inactive
Cc1noc(NS(=O)(=O)c2ccc(N)cc2)c1C,inactive,inactive,inactive,inactive,inactive,inactive,–,inactive,inactive,inactive,inactive,inactive,–,inactive,inactive,inactive,inactive,inactive,–,inactive
C/C=C/c1ccc(OC)cc1,inactive,inactive,inactive,inactive,inactive,inactive,–,inactive,inactive,inactive,inactive,inactive,inactive,inactive,–,inactive,inactive,–,inactive,–
